Records with an inconclusive call do not appear. Activity calls are given as the source filed them. Unless noted, the call rests on the fitted dose curve; in most records, active means well fitted curve in the direction sought with a large enough effect; inconclusive means small, poorly fitted or top-dose-only effect, or another doubt; inactive means no such curve, though single readings can be large; an effect the other way counts as inactive or inconclusive.
What was measured:
[1] = target: Lysosomal acid glucosylceramidase (Homo sapiens) (UniProt P04062); test: Glucocerebrosidase-p2 (AID 348; in the data active means potency below about 10 µM; further: potency means the concentration at half of the fitted maximal effect); settings: purified GBA, blue fluorogenic substrate, 40 min
Lysosomal acid glucosylceramidase (Homo sapiens), sequence (P04062 whole entry, looked up): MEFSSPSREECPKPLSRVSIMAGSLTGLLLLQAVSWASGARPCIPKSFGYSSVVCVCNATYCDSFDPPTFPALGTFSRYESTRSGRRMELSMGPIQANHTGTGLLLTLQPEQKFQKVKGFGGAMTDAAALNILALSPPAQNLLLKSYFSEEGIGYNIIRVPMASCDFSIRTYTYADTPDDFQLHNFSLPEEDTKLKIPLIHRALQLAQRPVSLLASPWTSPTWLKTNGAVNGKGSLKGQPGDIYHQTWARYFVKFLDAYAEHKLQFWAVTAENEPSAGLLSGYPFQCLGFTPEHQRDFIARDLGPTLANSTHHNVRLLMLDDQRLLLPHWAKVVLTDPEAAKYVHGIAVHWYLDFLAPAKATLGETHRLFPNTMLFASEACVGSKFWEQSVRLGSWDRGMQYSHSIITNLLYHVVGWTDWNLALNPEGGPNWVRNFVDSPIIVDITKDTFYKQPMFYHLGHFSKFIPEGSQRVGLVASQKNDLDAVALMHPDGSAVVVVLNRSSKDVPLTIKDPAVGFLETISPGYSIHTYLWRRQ
Method in brief: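 Normal human glucocerebrosidase (0.2 nM) with blue fluorogenic substrate (80 uM final) in citrate/phosphate pH 5.9 with 10mM sodium taurocholate, 0.01% tween-20; 40 min RT, NaOH/glycine stop; fluorescence Ex 365/Em 440; AC50 from a titration from 0.6 nM upwards.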

[2] = AP1 Signaling Pathway (AID 357; active means well fitted curve in either direction with a large enough effect, not every such curve was filed as active;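 further: ME-180 reporter cells stimulated with EGF at its EC50 level; on the % scale 0 is the no-effect control and ±100 the full control effect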); settings: ME-180 AP-1-bla reporter, EGF-induced, beta-lactamase ratio, 5 h; at 7.69 µM (top of the series) unless noted
Method in brief: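 Modulation of EGF-driven AP-1 transcription was assessed with a beta-lactamase reporter in ME-180 cells. Compound and EC50 EGF were co-incubated 5 hours at 37 °C before 2.5-hour CCF4 loading at room temperature and dual-emission reading.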

[3] = NFAT Signaling Pathway (AID 444; active means well fitted curve in either direction with a large enough effect, not every such curve was filed as active;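 further: carbachol stimulus at about its EC50 of 1 µM final; on the % scale 0 is the no-effect control and ±100 the full control effect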); settings: Jurkat NFAT-bla M1, carbachol, beta-lactamase ratio, 5 h; at 7.69 µM (top of the series) unless noted
Method in brief: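 Read-out: CCF4 FRET ratio (460 nm/530 nm) after 1 h RT dye loading, used for %activity and AC50 from titration series. Cells: Jurkat NFAT-β-lactamase/M1 line, treated with compound plus 1 uM carbachol for 5 h, 37 °C.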

[4] = Stat Signaling Pathway (AID 446; active means well fitted curve in either direction with a large enough effect, not every such curve was filed as active;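 further: ME-180 cervical cancer cells given 40 pM IL-6 alongside compound; SIE-controlled beta-lactamase reporter measured as 460/530 nm FRET emission ratio; on the % scale 0 is the no-effect control and ±100 the full control effect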); settings: ME-180 SIE beta-lactamase reporter, IL-6 stimulated, 5 h; at 7.69 µM (top of the series) unless noted
Method in brief: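 Normalization used AC90 stimulation (300 pM IL-6) and AC90 inhibition (125 nM pan-JAK inhibitor at 40 pM IL-6). The underlying signal is SIE-driven beta-lactamase in ME-180 cells after 5 h IL-6 exposure with compound.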

[5] = target: Glucocorticoid receptor (Homo sapiens) (UniProt P04150); test: GR-GFP Redistribution (AID 450;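 active means compounds whose dose series gives a full or clear partial fitted curve of increased nuclear translocation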; further: potency means the concentration at half of the fitted maximal effect); settings: U2OS GR-GFP nuclear translocation, laser cytometry, 2 h
Glucocorticoid receptor (Homo sapiens), sequence (P04150 whole entry, looked up, the tested form may be a part): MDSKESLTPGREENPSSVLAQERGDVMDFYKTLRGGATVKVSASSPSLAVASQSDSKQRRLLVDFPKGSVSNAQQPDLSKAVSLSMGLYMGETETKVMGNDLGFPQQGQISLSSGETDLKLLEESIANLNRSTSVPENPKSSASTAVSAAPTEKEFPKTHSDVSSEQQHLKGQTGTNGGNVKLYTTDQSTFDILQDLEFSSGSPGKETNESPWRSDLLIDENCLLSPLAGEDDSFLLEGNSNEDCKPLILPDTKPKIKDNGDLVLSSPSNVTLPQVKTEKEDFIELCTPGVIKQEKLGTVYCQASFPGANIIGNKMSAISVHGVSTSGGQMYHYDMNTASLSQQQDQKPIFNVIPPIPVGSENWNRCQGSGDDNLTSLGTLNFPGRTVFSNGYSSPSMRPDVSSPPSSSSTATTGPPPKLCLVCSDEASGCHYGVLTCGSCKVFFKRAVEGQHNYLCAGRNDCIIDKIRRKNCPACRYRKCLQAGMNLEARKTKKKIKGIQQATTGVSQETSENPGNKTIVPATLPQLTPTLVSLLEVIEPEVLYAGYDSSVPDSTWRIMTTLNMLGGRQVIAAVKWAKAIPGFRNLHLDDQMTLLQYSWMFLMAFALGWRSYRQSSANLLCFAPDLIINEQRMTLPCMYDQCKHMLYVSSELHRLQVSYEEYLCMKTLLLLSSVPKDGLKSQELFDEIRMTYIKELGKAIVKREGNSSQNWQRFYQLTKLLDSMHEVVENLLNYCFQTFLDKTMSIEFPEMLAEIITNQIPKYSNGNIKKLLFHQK

[6] = target: Glucocorticoid receptor (Homo sapiens) (UniProt P04150); test: GR-EFC Redistribution (AID 451; calls by dose curve; further: potency means the concentration at half of the fitted maximal effect); settings: CHO-K1 GR-EFC translocation, beta-gal luminescence, 2 h
Method in brief: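 Translocation of GR-ED fusion to nuclear EA restores b-gal, read by luminescence after 1 h room-temperature detection. Engineered CHO-K1 biosensor cells, 1,000/well, exposed 2 h at 37 C to titrations up to 46 uM final.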

[7] = target: Mitogen-activated protein kinase 10 (Mus musculus) (UniProt Q61831); test: JNK3 AlphaScreen Assay (AID 530; active means well fitted curve in either direction with a large enough effect, not every such curve was filed as active;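 further: kinase came from lysate of stimulated human HepG2 cells; signal reports phosphorylation of biotinylated GST-cJun 1-79 at Ser73 with 10 µM ATP; on the % scale 0 is the no-effect control and ±100 the full control effect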); settings: JNK3 lysate, c-Jun phosphorylation; series mostly up to 57.1 µM
Method in brief: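 qHTS titrations with 15 min compound pre-incubation before adding ATP (10 uM final). Read-out: AlphaScreen of Ser73-phosphorylated biotin-GST-cJun using HepG2 lysate JNK3 activated by IL-1β and TNFα.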

[8] = qHTS Assay for Lipid Storage Modulators (AID 1519; calls by dose curve); settings: Drosophila S3 cells, BODIPY lipid droplet/cell ratio, laser cytometry, cells loaded with oleic acid; for activity change, negative = inhibition: at 57.5 µM (top of the series)
Method in brief: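 Cells seeded at 5,000 per well were treated with compounds over a concentration series and loaded with oleic acid (400 uM, as added). Lipid droplet fluorescence (488 nm excitation, 500-530 nm channel) was read by laser-scanning cytometry and normalized to 20 uM Triacsin C.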

[9] = target: Dual specificity protein kinase CLK4 (Homo sapiens) (UniProt Q9HAZ1); test: qHTS Assay for Inhibitors of CDC-like Kinase 4 (Kinase-Glo Assay) (AID 1770); settings: recombinant Clk4, Kinase-Glo ATP depletion luminescence; series mostly up to 66.7 µM; further: on the % scale 0 is the no-effect control and ±100 the full control effect; nearly all actives have a fitted effect of over 65% in size
Dual specificity protein kinase CLK4 (Homo sapiens), sequence (Q9HAZ1 whole entry, looked up): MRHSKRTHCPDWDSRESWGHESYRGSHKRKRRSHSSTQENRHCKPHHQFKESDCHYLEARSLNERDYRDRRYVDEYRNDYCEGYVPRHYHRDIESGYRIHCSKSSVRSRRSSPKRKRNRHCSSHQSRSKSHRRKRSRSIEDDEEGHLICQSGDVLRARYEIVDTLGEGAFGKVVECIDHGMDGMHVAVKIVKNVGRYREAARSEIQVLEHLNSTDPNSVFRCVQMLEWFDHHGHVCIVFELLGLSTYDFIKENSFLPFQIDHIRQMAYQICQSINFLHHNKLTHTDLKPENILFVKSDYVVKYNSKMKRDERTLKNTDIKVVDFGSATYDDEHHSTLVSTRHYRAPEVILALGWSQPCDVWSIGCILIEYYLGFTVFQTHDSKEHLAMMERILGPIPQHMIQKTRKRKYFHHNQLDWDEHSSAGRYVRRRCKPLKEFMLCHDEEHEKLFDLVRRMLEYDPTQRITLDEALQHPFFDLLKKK
Method in brief: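 25 nM Clk4 with 100 uM RS repeat peptide and 1 uM ATP (final) in Tris pH7.5, 10 mM MgCl2, 4.5 h at room temperature. Remaining ATP measured by Kinase-Glo luciferase luminescence.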

[10] = target: Dual specificity protein kinase CLK4 (Homo sapiens) (UniProt Q9HAZ1); test: qHTS Assay for Inhibitors of CDC-like Kinase 4 (ADP-Glo Assay) (AID 1771); settings: recombinant CLK4, ADP-Glo luminescence; series mostly up to 80 µM; further: on the % scale 0 is the no-effect control and ±100 the full control effect; nearly all actives have a fitted effect of over 70% in size
Method in brief: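 ADP production was read by ADP-Glo luminescence after residual ATP depletion, following 1 h room-temperature reaction of 25 nM Clk4, 1 uM ATP and 100 uM RS peptide with MgCl2, EGTA, DTT and Triton X-100.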

[11] = target: Dual specificity protein kinase CLK4 (Homo sapiens) (UniProt Q9HAZ1); test: qHTS Assay for Inhibitors of CDC-like Kinase 4 (ADP-FP Assay) (AID 1795); settings: Transcreener ADP fluorescence polarization; series mostly up to 50 µM;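 further: recombinant human CLK4 phosphorylating RS repeat peptide at 1 µM ATP; on the % scale 0 is the no-effect control and ±100 the full control effect; nearly all actives have a fitted effect of over 60% in size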
Method in brief: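 Recombinant Clk4 (6.25 nM) phosphorylated 100 uM RS repeat peptide with 1 uM ATP in 25 mM Tris pH 7.5, 10 mM MgCl2, 0.5 mM EGTA, 2.5 mM DTT, 0.01% Triton X-100 for 1 h. ADP was detected by Transcreener ADP2 competitive fluorescence polarization after 30 min at room temperature.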

[12] = target: Ubiquitin carboxyl-terminal hydrolase 1 (Homo sapiens) (UniProt O94782); test: Inhibitors of USP1/UAF1: Pilot qHTS (AID 504865); settings: purified USP1/UAF1, Ub-rhodamine cleavage fluorescence; series mostly up to 54.9 µM;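 further: rhodamine fluorescence freed from ubiquitin-rhodamine substrate followed over time; top concentration of the series differs between compounds; on the % scale 0 is the no-effect control and ±100 the full control effect; nearly all actives have a fitted effect of over 35% in size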
Ubiquitin carboxyl-terminal hydrolase 1 (Homo sapiens), sequence (O94782 whole entry, looked up): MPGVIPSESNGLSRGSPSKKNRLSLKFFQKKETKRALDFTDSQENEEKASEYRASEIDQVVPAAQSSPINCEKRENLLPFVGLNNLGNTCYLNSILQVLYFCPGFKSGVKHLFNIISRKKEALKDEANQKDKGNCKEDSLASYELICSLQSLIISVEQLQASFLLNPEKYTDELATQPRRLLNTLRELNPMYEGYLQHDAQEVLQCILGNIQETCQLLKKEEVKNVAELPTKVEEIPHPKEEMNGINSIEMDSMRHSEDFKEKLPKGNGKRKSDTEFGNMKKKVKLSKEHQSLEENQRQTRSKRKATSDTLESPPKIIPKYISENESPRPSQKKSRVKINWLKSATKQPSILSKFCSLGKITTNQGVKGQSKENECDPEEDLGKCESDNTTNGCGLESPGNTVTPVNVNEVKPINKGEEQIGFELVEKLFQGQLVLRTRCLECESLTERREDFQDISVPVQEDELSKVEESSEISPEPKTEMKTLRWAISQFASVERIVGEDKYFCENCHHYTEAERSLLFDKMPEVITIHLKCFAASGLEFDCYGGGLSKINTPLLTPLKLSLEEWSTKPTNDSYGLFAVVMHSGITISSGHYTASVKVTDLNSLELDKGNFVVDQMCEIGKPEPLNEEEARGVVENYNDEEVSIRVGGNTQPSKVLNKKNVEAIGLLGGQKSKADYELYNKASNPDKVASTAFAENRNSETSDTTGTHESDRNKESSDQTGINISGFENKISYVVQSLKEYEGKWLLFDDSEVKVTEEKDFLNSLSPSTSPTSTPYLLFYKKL
Method in brief: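 USP1/UAF1 complex at 1 nM preincubated 15 min at room temperature with compound, then Ub-Rho substrate added at 150 nM final. Fluorescence (480/540 nm) read kinetically in 50 mM HEPES pH 7.8, 0.5 mM EDTA, 1 mM TCEP, 0.1 mg/ml BSA, 0.01% Tween-20.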

[13] = Primary qHTS for small molecule stabilizers of the endoplasmic reticulum resident proteome: Secreted ER Calcium Modulated Protein (SERCaMP) assay (AID 1508630); settings: SH-SY5Y GLuc-SERCaMP (Gaussia luciferase released on ER calcium loss) secretion, thapsigargin, luminescence; series mostly up to 38.4 µM; further: on the % scale 0 is the no-effect control and ±100 the full control effect
Method in brief: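 The SH-SY5Y reporter protocol was run at 3 concentrations up to 38.3 uM (primary) or 11 concentrations (follow-up): 16 h compound, 100 nM thapsigargin for 4 h, then extracellular luciferase luminescence.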

[14] = target: 3',5'-cyclic-AMP phosphodiesterase 4B (Homo sapiens) (UniProt Q07343); test: qHTS Assay for Inhibitors of PDE-IV (AID 607; active means well fitted activation curve with a large enough effect in the main read-out, with a control signal flat, not every such curve was filed as active; further: % of control where 0% means no effect); settings: HEK293 ACTOne CNG channel cells, membrane potential fluorescence; series mostly up to 22.9 µM
3',5'-cyclic-AMP phosphodiesterase 4B (Homo sapiens), sequence (Q07343 whole entry, looked up): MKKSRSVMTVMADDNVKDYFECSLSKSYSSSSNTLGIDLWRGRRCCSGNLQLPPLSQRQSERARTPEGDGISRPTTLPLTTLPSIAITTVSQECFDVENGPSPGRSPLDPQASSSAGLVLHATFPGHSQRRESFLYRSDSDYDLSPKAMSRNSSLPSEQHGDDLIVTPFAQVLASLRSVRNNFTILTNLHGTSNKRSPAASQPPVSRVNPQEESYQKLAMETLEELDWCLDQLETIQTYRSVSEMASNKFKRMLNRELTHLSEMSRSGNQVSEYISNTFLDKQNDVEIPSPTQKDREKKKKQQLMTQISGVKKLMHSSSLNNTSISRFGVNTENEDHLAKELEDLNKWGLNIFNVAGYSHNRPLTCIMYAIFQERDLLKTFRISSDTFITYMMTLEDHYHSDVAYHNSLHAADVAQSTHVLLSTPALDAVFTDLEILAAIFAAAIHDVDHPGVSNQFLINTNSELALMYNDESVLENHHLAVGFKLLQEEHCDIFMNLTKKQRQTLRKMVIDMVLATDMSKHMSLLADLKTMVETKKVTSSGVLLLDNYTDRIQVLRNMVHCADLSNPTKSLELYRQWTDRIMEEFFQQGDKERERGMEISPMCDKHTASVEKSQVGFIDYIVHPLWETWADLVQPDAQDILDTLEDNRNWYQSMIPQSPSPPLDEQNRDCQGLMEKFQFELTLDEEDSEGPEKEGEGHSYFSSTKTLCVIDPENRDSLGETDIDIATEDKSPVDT
Method in brief: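 HEK293 ACTOne cells with CNG channel (1000/well), endogenous PDE4; membrane potential dye, compounds up to 22.9 uM final. Fluorescence Ex 535/Em 590; RO 20-1724 (100 uM final) as reference.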

[15] = target: Cytochrome P450 3A4 (Homo sapiens) (UniProt P08684); test: qHTS Assay for Inhibitors and Substrates of Cytochrome P450 3A4 (AID 884); settings: recombinant CYP3A4, Luciferin-PPXE luminescence; series mostly up to 57.1 µM; further: potency means the concentration at half of the fitted maximal effect; nearly all actives have a fitted effect of over 50% in size
Cytochrome P450 3A4 (Homo sapiens), sequence (P08684 whole entry, looked up): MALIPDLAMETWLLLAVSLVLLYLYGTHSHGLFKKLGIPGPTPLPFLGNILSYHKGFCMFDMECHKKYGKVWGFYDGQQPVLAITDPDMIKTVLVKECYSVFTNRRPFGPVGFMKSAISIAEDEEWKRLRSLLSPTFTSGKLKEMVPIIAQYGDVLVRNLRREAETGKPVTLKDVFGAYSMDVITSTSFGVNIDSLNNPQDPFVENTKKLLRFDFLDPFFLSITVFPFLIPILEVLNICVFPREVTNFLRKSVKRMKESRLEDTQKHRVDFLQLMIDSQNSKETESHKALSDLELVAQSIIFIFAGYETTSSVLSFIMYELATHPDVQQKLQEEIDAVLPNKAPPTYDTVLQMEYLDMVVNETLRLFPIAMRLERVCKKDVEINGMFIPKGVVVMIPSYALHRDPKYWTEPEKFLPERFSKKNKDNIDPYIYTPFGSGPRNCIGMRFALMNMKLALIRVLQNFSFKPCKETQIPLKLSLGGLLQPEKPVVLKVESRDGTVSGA
Method in brief: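 Luminescent readout of luciferin produced by CYP3A4 (20 nM) dealkylation of Luciferin-PPXE, 25 uM (its KM). NADPH-driven reaction ran 60 min at RT after 10 min compound preincubation; data scaled to 57 uM ketoconazole as 100% inhibition.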

[16] = target: Cytochrome P450 3A4 (Homo sapiens) (UniProt P08684); test: qHTS Assay for Activators of Cytochrome P450 3A4 (AID 885); settings: recombinant CYP3A4, Luciferin-PPXE luminescence, 60 min; series mostly up to 57.1 µM; further: nearly all actives have a fitted effect of over 65% in size
Method in brief: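 Human CYP3A4 dealkylates Luciferin-PPXE to luciferin, which luciferase detection converts to light. Substrate was at its KM (25uM), buffer 200mM KPO4, reaction 60 min at RT.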

[17] = target: Cytochrome P450 1A2 (Homo sapiens) (UniProt P05177); test: p450-cyp1a2 (AID 410; calls by dose curve; further: potency means the concentration at half of the fitted maximal effect); settings: recombinant CYP1A2, luciferin-ME demethylation, luminescence; series mostly up to 57 µM
Cytochrome P450 1A2 (Homo sapiens), sequence (P05177 whole entry, looked up): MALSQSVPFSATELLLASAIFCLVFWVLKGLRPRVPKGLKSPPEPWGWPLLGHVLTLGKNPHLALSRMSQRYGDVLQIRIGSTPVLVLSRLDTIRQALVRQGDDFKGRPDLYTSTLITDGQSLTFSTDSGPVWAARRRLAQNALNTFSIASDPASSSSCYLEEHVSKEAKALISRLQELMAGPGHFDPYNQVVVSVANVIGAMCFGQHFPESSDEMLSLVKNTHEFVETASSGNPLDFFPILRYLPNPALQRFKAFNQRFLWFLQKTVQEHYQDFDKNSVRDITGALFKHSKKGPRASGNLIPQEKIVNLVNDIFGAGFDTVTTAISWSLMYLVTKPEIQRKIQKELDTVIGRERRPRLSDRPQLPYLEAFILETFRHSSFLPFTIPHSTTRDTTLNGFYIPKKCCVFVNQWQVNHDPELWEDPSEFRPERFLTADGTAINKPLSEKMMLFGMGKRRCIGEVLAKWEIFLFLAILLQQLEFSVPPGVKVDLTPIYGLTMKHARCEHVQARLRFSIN
Method in brief: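 Luminescent demethylation readout: Luciferin-ME (100uM, equal to Km) turned over by 20nM CYP1A2 for 60 min at room temperature after NADPH regeneration addition, following 10 min compound preincubation. Normalization used 57 uM furafylline as full inhibition.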

[18] = qHTS Assay for Identification of Small Molecule Agonists for Hypoxia Response Element Signaling Pathway (AID 914; active means well fitted activation curve with a large enough effect in the signal ratio, with a control signal flat, not every such curve was filed as active; the % refers to the signal ratio; further: % of control where 0% means no effect); settings: ME-180 (cervical carcinoma) HRE-bla reporter, beta-lactamase ratio, CoCl2, 17 h; activation: stronger effect = higher value
Method in brief: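 A beta-lactamase reporter under hypoxia response element control in ME-180 cells served as the system. Compound titrations plus EC50 CoCl2 ran 17 h at 37 degrees Celsius; AC50 values were fitted from %Activity.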

[19] = measured here: cell count channel max response
[20] = measured here: lipid channel max response

CN(C)c1ncc2nc(-c3cn(C)c4ccccc34)c(=O)n(C[C@H]3CCCO3)c2n1
inactive: Potency [1] > 11.4 µM | activity change, negative = inhibition [2] -23.8% | activity change, negative = inhibition [3] 3.82% | activity, negative = inhibition [4] -10.1% | Potency [5] > 9.22 µM | Potency [6] > 46 µM | outcome [7] | activity change, negative = inhibition [8] 6.78% | Potency [9] | Potency [10] | Potency [11] | Potency [12] | Potency [13]
5.1%: max response [8, 19]
8.36%: max response [8, 20]

Cc1noc(C)c1-c1cncnc1NCc1cccnc1
active: Potency [15] 3.16 µM
5.44%: max response [8, 20]
inactive: Potency [1] > 11.4 µM | activity change, negative = inhibition [2] 1.35% | activity change, negative = inhibition [3] 4.9% | activity, negative = inhibition [4] 14.8% | Potency [5] > 46 µM | Potency [6] > 46 µM | outcome [7] | Potency [14] | Potency [16] | activity change, negative = inhibition [8] 2.36% | Potency [9] | Potency [10] | Potency [11] | Potency [12] | Potency [13]
4.31%: max response [8, 19]

Cn1c(=O)c(-c2cccs2)nc2cnc(N3CCOCC3)nc21
inactive: Potency [1] > 11.4 µM | activity change, negative = inhibition [2] -14% | activity, negative = inhibition [4] -4.84% | Potency [6] > 46 µM | outcome [7] | Potency [14] | activation [18] 11.8% | activity change, negative = inhibition [8] 5.09% | Potency [9] | Potency [10] | Potency [11] | Potency [12] | Potency [13]
14.1%: max response [8, 19]
active: Potency [17] 5.01 µM
16.5%: max response [8, 20]

COc1ccc(-c2nc3cnc(Nc4cccc(OC)c4)nc3n(C[C@H]3CCCO3)c2=O)cc1
inactive: Potency [1] > 11.4 µM | activity change, negative = inhibition [2] -24.6% | activity change, negative = inhibition [3] -19.9% | activity, negative = inhibition [4] 16.7% | Potency [5] > 9.22 µM | Potency [6] > 46 µM | outcome [7] | Potency [14] | Potency [16] | activity change, negative = inhibition [8] -4.84% | Potency [9] | Potency [10] | Potency [11] | Potency [12] | Potency [13]
-12.2%: max response [8, 20]
-7.08%: max response [8, 19]

CNc1ncncc1-c1c(C)noc1C
45.6%: max response [8, 20]
37%: max response [8, 19]
inactive: Potency [1] > 11.4 µM | activity change, negative = inhibition [2] -14.2% | activity change, negative = inhibition [3] -0.793% | activity, negative = inhibition [4] 11.7% | Potency [5] > 46 µM | Potency [6] > 46 µM | outcome [7] | Potency [14] | activity change, negative = inhibition [8] 7.32% | Potency [9] | Potency [10] | Potency [11] | Potency [12] | Potency [13]

COCCn1c(=O)c(-c2ccc(F)cc2)nc2cnc(OC)nc21
9.8%: max response [8, 20]
inactive: Potency [1] > 11.4 µM | activity change, negative = inhibition [2] -3.31% | activity change, negative = inhibition [3] 15.2% | activity, negative = inhibition [4] -15% | Potency [5] > 9.22 µM | Potency [6] > 46 µM | outcome [7] | Potency [14] | activity change, negative = inhibition [8] 4.45% | Potency [9] | Potency [10] | Potency [11] | Potency [12] | Potency [13]
6.98%: max response [8, 19]

Reference: PubChem BioAssay (NCATS)
